Experimental findings from PubChem BioAssay (NCATS) are described below.

For experiment [1], the target named is Cellular tumor antigen p53 (Homo sapiens) (UniProt P04637). The experiment is described as follows: Primary qHTS for small molecule compounds that upregulate eGFP-tagged delta133p53alpha (in N-terminal) cells. (AID 2060322). Also: nearly all actives have a fitted effect of over 75% in size. Also: potency is read from the fitted curve at half-maximal effect.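 As to activation: series mostly up to about 56 µM; 0% = DMSO vehicle and 100% = reference activator.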 As to conditions: NCI-H358 eGFP-delta133p53alpha fluorescence, 24 h; activation: active compounds read high. The procedure, abridged: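 NCI-H358 cells pre-induced 24 h with 10 ng/ml doxycycline to express N-terminal eGFP-delta133p53alpha, then dosed 24 h at 37C without doxycycline; fixed, Hoechst-stained, GFP intensity by laser scanning cytometry, normalized to DMSO (0%) and 57.5 uM 5-azacytidine (100%).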
(qHTS replaces the single test concentration by a dilution series.)

Experiment [2] concerns the target Retinaldehyde dehydrogenase 3 (Homo sapiens) (UniProt P47895). The experiment is described as follows: qHTS for Inhibitors of the Aldehyde Dehydrogenase Family (ALDH1A3) Primary screen (AID 2061315).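 Also: plate controls were DMSO vehicle for no effect and reference inhibitor for full effect.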
Experiment [3] in a line: BET inhibitor-based combinations targeting novel dependencies in MECOM-rearranged (r) AML: UCSD-AML1 cell line (AID 2202235). Also: nearly all actives have a fitted effect of over 40% in size. Also: potency is read from the fitted curve at half-maximal effect. The method, boiled down:
(§1)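 Normalized to DMSO and empty-well controls, the luminescence data from CellTiter-Glo after 48 hr drug exposure were fitted across 11 concentrations. Reported metrics are area under the dose-response curve and its Z-transformed form.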

The nature of experiment [4]: BET inhibitor-based combinations targeting novel dependencies in MECOM-rearranged (r) AML: AML-191 cell line (AID 2202236; also: nearly all actives have a fitted effect of over 35% in size; also: potency is read from the fitted curve at half-maximal effect). The method, boiled down:
(§2)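 Here, 11-point titrations of each agent were applied to 500 seeded cells and incubated 48 hr; CellTiter-Glo signal, scaled against DMSO and empty wells, was integrated as AUC, then Z-scored within the individual line.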

The nature of experiment [5]: BET inhibitor-based combinations targeting novel dependencies in MECOM-rearranged (r) AML: AML-194 cell line (AID 2202237; also: potency is read from the fitted curve at half-maximal effect; nearly all actives have a fitted effect of over 40% in size). The procedure, abridged:
as §2

The nature of experiment [6]: BET inhibitor-based combinations targeting novel dependencies in MECOM-rearranged (r) AML: SET-2 cell line (AID 2202231). Also: nearly all actives have a fitted effect of over 35% in size. Also: potency is read from the fitted curve at half-maximal effect.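 As to viability: plate controls were DMSO treated cells for no effect and wells without cells for full effect.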 As to conditions: SET-2 AML cells viability, CellTiter-Glo luminescence, 48 h; viability: active compounds read low, concentration not given here. The method, boiled down: as §2
(In ATP-based viability assays light output follows the ATP content of the culture.)

The nature of experiment [7]: BET inhibitor-based combinations targeting novel dependencies in MECOM-rearranged (r) AML: OCI-AML3 cell line (AID 2202232). Also: nearly all actives have a fitted effect of over 35% in size. Also: potency is read from the fitted curve at half-maximal effect. As to conditions: Potency: OCI-AML3 viability. The procedure, abridged:
as §2

The nature of experiment [8]: BET inhibitor-based combinations targeting novel dependencies in MECOM-rearranged (r) AML: MV-4-11 cell line (AID 2202233). Also: nearly all actives have a fitted effect of over 45% in size. Also: potency is read from the fitted curve at half-maximal effect. The procedure, abridged: as §1
A short description of experiment [9]: BET inhibitor-based combinations targeting novel dependencies in MECOM-rearranged (r) AML: HNT-34 cell line (AID 2202234). Also: nearly all actives have a fitted effect of over 35% in size. Also: potency is read from the fitted curve at half-maximal effect. The method, boiled down: as §1

The structures appear in SMILES notation. Where “and” joins values, the source holds several entries; their conditions need not be identical. Equal entries are not always repeated. Inconclusive results are not listed. Unmarked numbers belong to inactive results. Calls of active or inactive are those of the source. Calls follow the shape of the dose curve; as a rule, active = well fitted curve in the direction sought with a large enough effect; inconclusive = small, poorly fitted or top-dose-only effect, or another doubt; inactive = no such curve, though single readings can be large; an effect the other way counts as inactive or inconclusive.

Chain of Cellular tumor antigen p53 (Homo sapiens) (P04637 whole entry, looked up): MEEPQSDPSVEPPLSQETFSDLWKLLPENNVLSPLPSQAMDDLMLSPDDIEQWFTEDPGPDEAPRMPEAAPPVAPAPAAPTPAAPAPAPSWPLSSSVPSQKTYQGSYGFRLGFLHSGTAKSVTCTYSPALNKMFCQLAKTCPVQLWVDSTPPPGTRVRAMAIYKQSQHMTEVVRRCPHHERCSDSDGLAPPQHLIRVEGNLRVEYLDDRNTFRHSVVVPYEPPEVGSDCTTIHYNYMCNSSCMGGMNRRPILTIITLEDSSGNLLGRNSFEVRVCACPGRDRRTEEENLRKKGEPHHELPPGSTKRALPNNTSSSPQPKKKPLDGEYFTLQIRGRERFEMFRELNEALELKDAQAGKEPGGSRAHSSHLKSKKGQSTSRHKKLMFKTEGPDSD

As for `Cc1cc(Nc2nc(N[C@@H](C)c3ccc(F)cc3)c(C#N)cc2F)n[nH]1`, the Potency in experiment [1] is 16.9 µM (active); in experiment [3], 0.525 µM (active); in experiment [4], 0.105 µM (active); in experiment [5], 0.166 µM (active). In addition, in [2], the Potency result was “inactive”.

As for `CCOc1cc(N2CCC(O)CC2)ccc1Nc1ncc2c(n1)N(C)c1ccccc1C(=O)N2C`, in experiment [1], the activation is 72.4%. Besides, the Potency in experiment [6] is 14.8 µM (active); in [7], 3.32 µM (active); in [8] it was 2.95 µM (active); in experiment [9], 14.8 µM (active); in experiment [3], 8.33 µM (active).

With `N#Cc1c(NC(=O)c2cccc3ccccc23)sc2c1CCCC2`, the Potency in experiment [1] is 13.7 µM (active); in experiment [6], 0.525 µM (active); in experiment [7] it was 0.332 µM (active); in experiment [8], 0.372 µM (active); in [9] it was 0.372 µM (active); in experiment [3] it was 0.332 µM (active). For the same compound, the Potency in experiment [4] was 0.296 µM (active).

With `OCCC#Cc1nc(-c2ccc(F)cc2)c(-c2ccncc2)n1CCCc1ccccc1`, the activation in experiment [1] was 17.2%. Moreover, in experiment [6], the viability is 100%.

Turning to `NC(=NCCCCCCN=C(N)N=C(N)Nc1ccc(Cl)cc1)N=C(N)Nc1ccc(Cl)cc1`, the activation in [1] was 19.1%. The Potency was 26.3 µM (active) in experiment [6], 18.6 µM (active) in [7] and 20.9 µM (active) in experiment [8].

Turning to `O=C1[C@H](Cc2ccc(O)cc2)N2C(=O)CCN(C(=O)NCc3ccccc3)[C@H]2CN1Cc1cccc2ccccc12`, the activation in [1] was 18.1%. In addition, the Potency in experiment [6] was 11.8 µM (active); in [7], 9.34 µM (active); in experiment [8], 9.34 µM (active); in [9], 5.25 µM (active); in [3], 9.34 µM (active).

In the case of `CN(C)S(=O)(=O)c1ccc2c(c1)C(=Cc1cc3c([nH]1)CCCC3)C(=O)N2`, the Potency was 1.37 µM (active) in experiment [1], 5.9 µM (active) in [7] and 2.09 µM (active) in experiment [8]. In addition, the viability in [6] was 101%.

On to `Nc1nccc(-c2ccc3noc(-c4ccc(Cl)cc4)c3c2)n1`, for which, in experiment [1], the Potency was 34.3 µM (active). Besides, the viability in experiment [6] was 88.8%.

For `CN(c1ncccc1CNc1nc(Nc2ccc3c(c2)CC(=O)N3)ncc1C(F)(F)F)S(C)(=O)=O`, the Potency in [1] was 24.3 µM (active); in experiment [6], 6.61 µM (active); in experiment [7], 6.61 µM (active); in experiment [8], 0.833 µM (active); in experiment [9] it was 5.25 µM (active); in [3], 5.9 µM (active). Also, the Potency in experiment [4] is 4.68 µM (active).

For the compound `N#Cc1ccc(NC(=O)Nc2ccccc2Br)c2n[nH]nc12`, the activation in experiment [1] was -2.35%. Further, in experiment [6], the viability is 105%. Besides, in experiment [7], the Potency was 14.8 µM (active). The Potency result in [8], in experiment [9] and in experiment [3] was “inactive” each time.

As to `OC[C@H]1OC(O)C[C@@H](O)[C@H]1O` (some centres not stated), in experiment [1], the activation was 27.8%. Further, the viability in experiment [6] was 110%. Also, the Potency result in experiment [7], in experiment [8], in [9], in experiment [3] and in experiment [4] was “inactive” throughout.

Regarding `Nc1nc(Cl)nc2c1ncn2[C@@H]1O[C@H](CO)[C@@H](O)[C@@H]1F`, in [1], the activation is -10.7%. The Potency was 0.263 µM (active) in experiment [6]; 0.148 µM (active) in experiment [7]; 0.209 µM (active) in experiment [8]; 0.166 µM (active) in experiment [9]; 0.0263 µM (active) in experiment [3]; 0.0742 µM (active) in experiment [4].

Consider `CC(C)NC[C@@H](C(=O)N1CCN(c2ncnc3c2[C@H](C)C[C@H]3O)CC1)c1ccc(Cl)cc1`, for which the Potency in [1] is 34.3 µM (active). For the same compound, the viability in experiment [6] was 102%.

Take `Cc1cc(NC(=O)Nc2ccc(N(C)C)cc2)c2cc(F)cc(F)c2n1`: the activation in experiment [1] was -0.105%. Also, the viability in [6] was 94.3%. Also, the Potency in experiment [7] is 8.11 µM (active).

Turning to `COc1ccc2cc3[n+](cc2c1OC)CCc1cc2c(cc1-3)OCO2`, the activation in [1] was -7.97%. In addition, the Potency is 16.6 µM (active) in experiment [6], 4.17 µM (active) in experiment [7], 5.9 µM (active) in [8] and 23.5 µM (active) in [9]. For the same compound, the Potency entry in experiment [3] is “inactive”.

Take `C[C@H]1COC2=C1C(=O)C(=O)c1c2ccc2c1CCCC2(C)C`: in [1], the activation is -1.94%. Moreover, the figures for the Potency in [6], in experiment [7] and in experiment [8] were 20.9 µM (active), 20.9 µM (active) and 13.2 µM (active), respectively.

`CC[C@H](Nc1ncnc2nc[nH]c12)c1nc2cccc(F)c2c(=O)n1-c1ccccc1`: in experiment [1], the activation was 21.6% and 7.67%. The Potency result in [2] is “inactive”. For the same compound, the viability in experiment [6] was 94.4%. In addition, the Potency in [3] was 5.9 µM (active).

Broadly, the viability is a read-out of living cells in per cent, often relative to untreated cells.
